# Screens as filed in PubChem BioAssay.
# ClpP mod: qHTS Assay for Activators of ClpP; Potency, µM (titrated, usually from 57.5 µM); ATP-dependent Clp protease proteolytic subunit (Bacillus subtilis (strain 168)), P80244; purified B. subtilis ClpP, FRET peptide cleavage, 20 min; actives 1.9% (n = 340,000); active = well fitted falling curve with a large enough effect; inconclusive = small, poorly fitted or top-dose-only effect; inactive = no such curve, though single readings can be large or run the other way; note: the source files actives as falling curves though it sought activators and does not explain the sign; nearly all actives have a fitted effect of over 65% in size
#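 Buffer: 100 mM Tris/HCl pH8, 100 mM KCl, 0.05% low protease BSA, 2.5% glycerol, 0.01% Tween-20. ClpP 10 microg/mL final; 20 min RT; delta FRET normalized to ADEP and DMSO controls.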
# miR-21 reporter: qHTS Assay for Modulators of miRNAs and/orActivators of miR-21; Potency, µM (top dose mostly 38.3 µM), usual class: activators; 340,000 tested, under 10 active; HeLa miR-21 FLuc reporter, luciferase, 48 h; AID 2288, 2010;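 note: miR-21 action dims this reporter so a rising signal means less miR-21 action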
#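 HeLa miR-21-FLuc reporter line, endogenous miR-21; 2000 cells/well in DMEM/10% FBS; compound titration up to ~40uM final, 48 h, 37 degree Celsius; luciferase detection reagent, 15 min lysis, CCD luminescence.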
# Nrf2 activator: qHTS of Nrf2 Activators; AREc32 ARE-luciferase reporter (MCF7-derived line), luminescence, 24 h; Potency, µM (titrated, usually from 46.1 µM), usual class: activators; actives 0.31% (n = 410,000); AID 624171, 2012; note: nearly all actives have a fitted effect of over 65% in size
#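 ARE-driven firefly luciferase activity in AREc32 cells measured after a 24 hr compound exposure at 37 deg C, using Steady-Glo reagent and a 30 min room-temperature hold.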
# A549 viability: Nrf2 qHTS screen for inhibitors: counterscreen for cytotoxicity. A549 ARE-Fluc cells, CellTiter-Fluor viability, 18-24 h. Potency, µM (highest dose often 46 µM), usual class: inhibitors. actives 0.16% (n = 390,000)
#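 Cytotoxicity counterscreen: CellTiter-Fluor fluorescence was measured in A549 ARE_Fluc cells after 18-24 h of compound exposure in a concentration series. The subsequent BugLite luminescent read reports ARE-luciferase activity.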
# Nrf2 inh: Nrf2 qHTS screen for inhibitors; A549 ARE-Fluc reporter, luciferase luminescence, 18-24 h; Potency, µM (series often up to 46 µM), usual class: inhibitors; actives 2.1% (n = 360,000); note: nearly all actives have a fitted effect of over 60% in size
#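 In this cell-based qHTS, ARE-driven firefly luciferase in A549 cells reports Nrf2 activity; the luminescent signal after BugLite lysis is the measured value, with a prior CellTiter-Fluor read for cell health.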
# IL-2 act: qHTS of IL-2 Activators. activation, % (series mostly up to about 46 µM). actives 0.065% (n = 360,000). IL-2 activation reporter assay, cell-based qHTS; stimulated with anti-CD3/CD4/CD28 beads; in transgenic mouse T cells; in the data active = activation above about 50%; inconclusive = mostly about 30% to 49%
#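 Screening format: compound pinned onto unstimulated transgenic mouse T cells, 60 min incubation, then anti-CD3/anti-CD4/anti-CD28 bead stimulation for 18 hours at 37 degrees C, followed by EGFP and DsRed detection.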
# Hits are given with their value; i = inactive; ? = inconclusive; nt = no result shown; [ ] = another dose, or the depositor's remark. Most compounds without a hit are left out; they make up all but 3.7% or so of the library. Unless noted, calls come from the whole dose curve; as a rule, active = well fitted curve in the direction sought with a large enough effect; inconclusive = small, poorly fitted or top-dose-only effect, or another doubt; inactive = no such curve, though single readings can be large; an effect the other way counts as inactive or inconclusive.
SMILES,ClpP mod,miR-21 reporter,Nrf2 activator,A549 viability,Nrf2 inh,IL-2 act
COc1cc(/C=C/C(=O)c2c(O)cc(C)oc2=O)cc(OC)c1O,28µM,i,i,i,i,i
COCCCNC(=O)c1c(N)n(-c2ccc(S(N)(=O)=O)cc2)c2nc3ccccc3nc12,16µM,i,i,i,i,i
COC(=O)c1ccc(Cl)cc1NC(=O)N1CC=C(c2c[nH]c3ccccc23)CC1,28.2µM,i,i,i,i,nt
COC(=O)C1=CN(C(C)C)C=C(C(=O)OC)C1c1cc(Br)c(OC)c(OC)c1,6.3µM,i,i,i,?,i
CN1CCc2c(sc3c2C(=O)NC(c2ccco2)N3)C1 (stereo unspecified),28µM,i,i,i,i,i
CCCCCCCCCCCCCCCCCCN(CCCCCCCCCCCCCCCCCC)c1ccc(/C=C/c2ccc(C=O)cc2)cc1,i,nt,nt,nt,nt,nt
Cc1ccc(Cl)cc1N1CCN(c2nc3ccc(C(=O)c4ccccc4)cc3n3cnnc23)CC1,i,i,i,i,i,nt
CSc1nc(-c2ccc(C)cc2)[nH]c1S(=O)(=O)c1ccccc1,i,i,i,i,18µM,i
Cc1ccc(S(=O)(=O)NCCC(=O)OCC(=O)Nc2cccc(S(=O)(=O)NC3=NCCCCC3)c2)cc1,i,i,i,i,i,i
CCOC(=O)c1cc2c(=O)n3ccccc3nc2n(CCOC)c1=NC(=O)C(C)(C)Oc1ccc(Cl)cc1,i,i,i,i,i[9.27 µM],nt
CCN(C(=O)COc1ccc(C)nc1[N+](=O)[O-])C1CCS(=O)(=O)C1 (stereo unspecified),10µM,i,i,i,i,i
CCc1ccc(NC(=O)CSC2=Nc3ccccc3C3=NC(CC(=O)NC4CCCCC4)C(=O)N23)cc1 (stereo unspecified),i,i,i,i,nt,nt
COc1cc(CN2CCN(CCCc3ccccc3)CC2CCO)cc(OC)c1 (stereo unspecified),nt,i,i,i,i,i
O=C(COc1ccc(Cl)cc1)Nc1cccc(S(=O)(=O)NC2=NCCCCC2)c1,i,nt,i,i,26µM,i
Cc1csc2ncnc(N3CCN(S(=O)(=O)c4cccc(C(F)(F)F)c4)CC3)c12,i,i,i,i,5.2µM,i
Cc1ccc(-c2nc(NC(=O)c3nn(C)cc3[N+](=O)[O-])sc2C)cc1,i,?,i,?,18µM,i
COCCCNC(=O)CC(NS(=O)(=O)c1ccc(OC)cc1)c1ccc(OC)cc1 (stereo unspecified),22µM,i,i,i,i,i
Cc1cc2nc(-c3cccc(Br)c3)c(Cc3ccsc3)n2c(C)c1Br,i,nt,i,nt,nt,i
COc1ccc(-n2c(N)c(C(=O)NCc3ccco3)c3nc4ccccc4nc32)cc1,32µM,i,i,i,?,i
COc1cccc(CN(C)C(=O)c2cccc(S(=O)(=O)N3CCN(c4ccc(F)cc4)CC3)c2)c1OC,nt,nt,i,?,8.2µM,i
O=S(=O)(c1cccc(-c2cn3ccccc3n2)c1)N1CCCCC1,i,i,i,i,i,i
CSc1cccc(NC(=O)C2CCCN(S(=O)(=O)c3ccc(F)cc3)C2)c1 (stereo unspecified),i,i,i,i,nt,i
CCCOc1ccc(C(=O)Nc2cc3c(cc2N2CCOCC2)n(C)c(=O)n3C)cc1,i,i,i,i,?,nt
Cc1ccc(C)c(NC(=S)Nc2cccnc2)c1,25µM,i,i,i,i,i
Cc1ccc(C)c2sc(NC(=O)C3CC3)nc12,i,i,11µM,i,i,i
SMILES,ClpP mod,miR-21 reporter,Nrf2 activator,A549 viability,Nrf2 inh,IL-2 act
COc1ccccc1NS(=O)(=O)c1cc(NC(=O)Nc2cccc(C)c2)ccc1N1CCCCC1,?,i,i,i,i,i
CCn1c(-c2ccc(C)cc2)nn(CC(=O)NCCc2ccccc2)c1=S,i,?,i,?,23µM,i
CN(C)c1ccc(C=O)cc1[N+](=O)[O-],i,nt,nt,nt,nt,nt
Cc1ccc(CSCC(=O)Nc2ccc(N3CCOCC3)cc2N2CCOCC2)cc1,35µM,nt,i,i,i,i
c1ccc(-c2nc(SCC3CCCCO3)n[nH]2)cc1 (stereo unspecified),i,nt,nt,nt,nt,nt
COc1ccccc1C(=O)Nc1ccc2oc(-c3ccc(F)cc3)nc2c1,20µM,i,i,i,?,i
COc1ccc(/C=N\NC(=O)c2ccc(F)cc2)cc1COc1ccccc1C(N)=O,i,i,i,i,i,i
Fc1ccc(-n2nc(-c3ccccc3)c3cnc4ccccc4c32)cc1Cl,i,i,i,i,i,nt
O=c1c2c(-c3cccs3)csc2ncn1/N=C/c1ccc(OC(F)F)cc1,i,i,i,?,9.2µM,i
COc1ccc(Br)cc1C1NC(=O)c2c(sc3c2CCN(C)C3)N1 (stereo unspecified),i,i,i,i,i,i
CCOC(=O)C1(C)NC(c2ccccc2F)C2C(=O)N(CC)C(=O)C21 (stereo unspecified),28µM,i,i,i,i,i
CCOC(=O)c1cc2c(=O)n3ccccc3nc2n(C(C)C)c1=NC(=O)c1ccncc1,28.2µM,i,i,i,i,i
Cc1ccccc1-c1ccc(C(=O)NCc2ccccc2)o1,i,i,i,i,i,i
CSc1ccc(C2c3c(oc4cc(C)cc(C)c4c3=O)C(=O)N2CCO)cc1 (stereo unspecified),i,i,i,i,i,nt
CCC1(C)CC(=O)N(c2ccc(C(=O)O)c(O)c2)C1=O (stereo unspecified),25µM,i,i,i,nt,i
COc1cc(NS(=O)(=O)c2ccc(NC(=O)c3ccccc3C(=O)O)cc2)nc(OC)n1,i,i,i,i,i,nt
COc1cc(-c2noc(CSc3nc(-c4ccccc4)cc(=O)[nH]3)n2)cc(OC)c1OC,i,i,i,i,nt,nt
O=C(CCl)N1N=C(c2cccs2)CC1c1ccco1 (stereo unspecified),i,?,i,i,?,i
CCOC(=O)C1CCCN(c2c(C(=O)c3ccc(C)cc3)cnc3ccc(OCC)cc23)C1 (stereo unspecified),i,i,i,?,23µM,nt
C=CCNC(=O)c1c(N)n(-c2cccc(S(N)(=O)=O)c2)c2nc3ccccc3nc12,14µM,i,i,?,nt,i
O=C(COc1ccccc1C(=O)Nc1ccccc1)NC1CCCCC1,i,nt,nt,nt,nt,nt
COCCn1c(N)c(C(=O)NCc2cccs2)c2nc3ccccc3nc21,32µM,i,i,i,23µM,i
